In PubChem BioAssay:
“And” between values parts separate entries of the source, which are not always exact repeats. Identical values can stand only once. The source made the active and inactive calls. Unless noted, the rule behind the calls is not given here.

Legend:
[1] = system: Wnt5a (protein binding on small-molecule microarray); assay: Wnt5a binders on small-molecule microarray, primary screen, biophysical, 635/667 nm fluorescence (AID 1142); settings: 635 nm fluorescence, higher = more signal;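 note: fluorescence read at 667 nm with signal to noise per printed feature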
[2] = cell viability in Huh7 cells, primary screen, cytotoxicity control for HCV replication inhibitor project, CellTiter-Glo luminescence, basal, 48 h (AID 1143); settings: Huh7 HCV replicon, higher = more signal, called active from +8 up or from −8 down;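 note: Huh7 hepatoma cells carrying a hepatitis C replication reporter with no stimulus; test concentration not given here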
[3] = P. aeruginosa biofilm formation inhibitors, primary screen, PAO1 strain, BacTiter-Glo luminescence, LB-PBS (AID 1144); settings: 12 h, higher = more signal
[4] = CREB reporter modulators without forskolin, primary screen, cell-based, PC12, CRE-LacZ reporter, unstimulated (AID 1145); settings: no forskolin, luminescence, 4.5 h, higher = more signal, called active from +8 up or from −8 down
[5] = CREB reporter modulators under forskolin, primary screen, cell-based, PC12, CRE-LacZ reporter, forskolin-stimulated (AID 1146); settings: luminescence, 4.5 h, higher = more signal, called active from +8 up or from −8 down;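 note: PC12 cells with 6xCRE LacZ reporter stimulated by forskolin 10 µM; beta-galactosidase reporter signal reflecting CREB driven transcription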
[6] = biological target: Streptavidin (Streptomyces avidinii) (UniProt P22629); assay: streptavidin binders on small-molecule microarray, primary screen, artefact control for SMM compound annotation, biophysical, 635/667 nm fluorescence (AID 1147); settings: streptavidin binding, higher = more signal;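 note: signal reflects streptavidin binding to arrayed compounds as a control protein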
Streptavidin (Streptomyces avidinii), sequence (P22629 whole entry, looked up): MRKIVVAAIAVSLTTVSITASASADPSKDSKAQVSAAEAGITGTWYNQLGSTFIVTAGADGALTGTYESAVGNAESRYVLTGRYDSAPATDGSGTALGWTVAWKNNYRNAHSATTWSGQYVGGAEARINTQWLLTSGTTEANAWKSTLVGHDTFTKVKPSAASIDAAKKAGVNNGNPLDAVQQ

[7] = small-molecule binders of probe aInhba, primary screen, biochemical, small-molecule microarray, 635/667 nm fluorescence (AID 1148); settings: higher = more signal;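 note: score merges 667nm spot fluorescence with signal-to-noise for antibody binding to printed compounds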
Torsin-1A (Homo sapiens) [8] = biological target: Torsin-1A (Homo sapiens) (UniProt O14656); assay: torsin A binders from cell lysate, primary screen, small-molecule microarray, wild-type, 635/667 nm (AID 1149); settings: COS7 hTOR1A-WT lysate, 635 nm fluorescence, higher = more signal
Torsin-1A (Homo sapiens), sequence (O14656 whole entry, looked up): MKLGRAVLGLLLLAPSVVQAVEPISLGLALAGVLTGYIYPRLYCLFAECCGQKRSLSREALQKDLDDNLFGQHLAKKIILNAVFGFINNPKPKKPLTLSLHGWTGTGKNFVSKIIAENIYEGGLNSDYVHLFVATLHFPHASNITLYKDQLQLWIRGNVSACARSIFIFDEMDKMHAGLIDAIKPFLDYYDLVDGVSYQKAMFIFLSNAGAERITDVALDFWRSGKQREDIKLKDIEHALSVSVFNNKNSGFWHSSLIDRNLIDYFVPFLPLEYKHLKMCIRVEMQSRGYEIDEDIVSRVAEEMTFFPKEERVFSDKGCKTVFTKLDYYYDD

Torsin-1A (Homo sapiens) [9] = biological target: Torsin-1A (Homo sapiens) (UniProt O14656); assay: small-molecule binders of mutant TOR1A in lysate, primary screen, cell lysate, small-molecule microarray, COS7 lysate, 635/667 nm fluorescence (AID 1150); settings: COS7 hTOR1A mutant lysate, 635 nm fluorescence, higher = more signal;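 note: score pools 667 nm emission and signal to noise measuring lysate protein binding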
[10] = system: Sonic hedgehog protein (Shh); assay: small-molecule binders of Shh protein, primary screen, biochemical, small-molecule microarray, 635/667 nm fluorescence (AID 1151); settings: small-molecule microarray binding, 635 nm fluorescence; higher = more signal;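 note: Shh protein binding to compounds spotted on small-molecule microarray slides; score combines spot fluorescence intensity with signal-to-noise across triplicate slides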
[11] = E. coli DRC41 culture turbidity changes, primary screen, E. coli filamentation inducer project, strain DRC41, OD650, 48 h (AID 1152);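 note: E. coli MC1000 strain DRC41 lacking acrAB efflux pump and sulA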; settings: E. coli DRC41 (acrAB sulA), higher = more signal, called active from +8 up or from −8 down
[12] = small-molecule binders of probe aLefty1, primary screen, biochemical, small-molecule microarray, 635/667 nm fluorescence (AID 1153); settings: higher = more signal;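 note: score merges spot fluorescence with signal-to-noise ratio from the scanned slide images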
[13] = PSAC antagonists in infected red cells, primary screen, cell-based, P. falciparum Indochina, OD700, 1 h (AID 1154); settings: P. falciparum Indochina infected RBC osmotic lysis, higher = more signal, called active from +8 up or from −8 down
[14] = PSAC antagonists in infected red cells, primary screen, cell-based, P. falciparum Indochina, OD700, 2 h (AID 1155);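 note: lysis reports solute entry through the parasite surface anion channel PSAC; channel blockers reduce lysis of infected cells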; settings: P. falciparum Indochina infected erythrocytes, osmotic lysis OD700; higher = more signal, called active from +8 up or from −8 down
[15] = osmotic lysis modulators in infected erythrocytes, primary screen, PSAC antagonist project, cell-based, P. falciparum Indochina, OD700, 3 h (AID 1156); settings: higher = more signal, called active from +8 up or from −8 down
[16] = PSAC antagonists in infected red cells, primary screen, cell-based, P. falciparum Indochina, OD700, 18 h (AID 1157); settings: P. falciparum Indochina infected erythrocytes, osmotic lysis OD700, 18 h; higher = more signal, called active from +8 up or from −8 down
[17] = modulators of S6 phosphorylation in cells, primary screen, cell-based, A549, cytoblot, luminescence, serum-stimulated (AID 1158); settings: A549 phospho-S6 cytoblot, 5 h, higher = more signal;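 note: serum-stimulated A549 lung adenocarcinoma cells; signal is phosphorylated S6 detected by cytoblot immunostaining with HRP secondary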
[18] = biological target: NADPH oxidase 2 (Homo sapiens) (UniProt P04839); assay: NOX2-dependent H2O2 signal modulators, primary screen, NOX inhibitor project, cell-based, HEK293-NOX2, PMA-stimulated, Amplex Red fluorescence (AID 1159); settings: 45 min, higher = more signal, called active from +8 up or from −8 down; note: test concentration not given here
NADPH oxidase 2 (Homo sapiens), sequence (P04839 whole entry, looked up): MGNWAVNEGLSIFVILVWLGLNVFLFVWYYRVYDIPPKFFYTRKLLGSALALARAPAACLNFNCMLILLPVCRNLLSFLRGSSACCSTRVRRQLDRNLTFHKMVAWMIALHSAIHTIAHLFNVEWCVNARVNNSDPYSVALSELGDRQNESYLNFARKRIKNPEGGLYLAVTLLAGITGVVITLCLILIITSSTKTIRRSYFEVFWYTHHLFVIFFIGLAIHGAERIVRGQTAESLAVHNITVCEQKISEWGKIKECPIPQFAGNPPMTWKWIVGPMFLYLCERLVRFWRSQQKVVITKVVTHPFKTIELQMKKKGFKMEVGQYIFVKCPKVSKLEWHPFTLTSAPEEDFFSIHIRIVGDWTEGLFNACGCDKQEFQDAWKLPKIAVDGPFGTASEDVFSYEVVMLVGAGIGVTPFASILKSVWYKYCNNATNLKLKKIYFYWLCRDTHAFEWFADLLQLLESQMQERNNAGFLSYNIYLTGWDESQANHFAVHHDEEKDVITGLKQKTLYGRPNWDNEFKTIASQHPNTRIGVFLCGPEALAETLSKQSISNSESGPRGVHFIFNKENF

[19] = biological target: NADPH oxidase 4 (Homo sapiens) (UniProt Q9NPH5); assay: NOX4-dependent H2O2 signal modulators, primary screen, NOX inhibitor project, cell-based, HEK293-NOX4, tetracycline-induced, Amplex Red fluorescence (AID 1160); settings: 45 min, higher = more signal, called active from +8 up or from −8 down
NADPH oxidase 4 (Homo sapiens), sequence (Q9NPH5 whole entry, looked up): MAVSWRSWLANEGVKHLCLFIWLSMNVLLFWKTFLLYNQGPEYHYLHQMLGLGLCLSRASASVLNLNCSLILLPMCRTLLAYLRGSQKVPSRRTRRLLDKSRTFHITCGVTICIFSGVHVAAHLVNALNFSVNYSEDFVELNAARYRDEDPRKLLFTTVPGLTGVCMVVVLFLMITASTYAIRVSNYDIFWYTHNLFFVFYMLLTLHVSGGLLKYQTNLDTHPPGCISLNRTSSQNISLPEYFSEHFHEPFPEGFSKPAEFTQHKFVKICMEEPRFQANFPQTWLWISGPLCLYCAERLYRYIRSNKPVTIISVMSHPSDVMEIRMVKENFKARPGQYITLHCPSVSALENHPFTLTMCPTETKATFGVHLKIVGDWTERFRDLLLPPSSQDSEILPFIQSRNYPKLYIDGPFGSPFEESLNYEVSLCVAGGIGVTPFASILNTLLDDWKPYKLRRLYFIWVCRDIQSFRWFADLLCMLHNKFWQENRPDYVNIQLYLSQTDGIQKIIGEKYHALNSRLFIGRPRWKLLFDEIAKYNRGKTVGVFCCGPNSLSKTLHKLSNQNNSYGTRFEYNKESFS

[20] = biological target: NADPH oxidase 5 (Homo sapiens) (UniProt Q96PH1); assay: NOX5-dependent H2O2 signal modulators, primary screen, NOX inhibitor project, cell-based, HEK293-NOX5, Amplex Red fluorescence (AID 1161); settings: HEK293-NOX5, ionomycin, 45 min, higher = more signal
NADPH oxidase 5 (Homo sapiens), sequence (Q96PH1 whole entry, looked up): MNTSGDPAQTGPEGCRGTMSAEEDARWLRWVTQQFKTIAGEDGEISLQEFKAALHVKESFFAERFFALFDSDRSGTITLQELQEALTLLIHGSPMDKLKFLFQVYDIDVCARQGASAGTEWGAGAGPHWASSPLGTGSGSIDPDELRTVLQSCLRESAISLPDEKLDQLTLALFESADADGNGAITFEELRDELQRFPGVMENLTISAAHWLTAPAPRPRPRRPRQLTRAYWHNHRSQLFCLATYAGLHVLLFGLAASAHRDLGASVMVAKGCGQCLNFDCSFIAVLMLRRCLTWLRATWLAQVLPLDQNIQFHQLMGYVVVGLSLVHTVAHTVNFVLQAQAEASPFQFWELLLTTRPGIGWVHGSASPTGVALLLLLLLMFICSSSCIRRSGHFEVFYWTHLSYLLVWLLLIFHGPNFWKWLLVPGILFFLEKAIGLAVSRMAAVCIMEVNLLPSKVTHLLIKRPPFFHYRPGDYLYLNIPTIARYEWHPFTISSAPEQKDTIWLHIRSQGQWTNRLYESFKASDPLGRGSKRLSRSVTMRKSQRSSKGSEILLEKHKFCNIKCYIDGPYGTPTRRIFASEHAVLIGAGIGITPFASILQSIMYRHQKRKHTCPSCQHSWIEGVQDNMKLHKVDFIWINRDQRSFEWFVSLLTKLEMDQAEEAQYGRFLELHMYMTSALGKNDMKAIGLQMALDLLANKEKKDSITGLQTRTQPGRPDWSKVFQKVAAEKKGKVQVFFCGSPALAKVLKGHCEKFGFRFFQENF

Row | Structure (SMILES) | composite z-score [1] | z-score [2] | z-score [3] | z-score [4] | z-score [5] | composite z-score [6] | composite z-score [7] | composite z-score (Torsin-1A (Homo sapiens) [8]) | composite z-score (Torsin-1A (Homo sapiens) [9]) | composite z-score [10] | z-score [11] | composite z-score [12] | z-score [13] | z-score [14] | z-score [15] | z-score [16] | z-score [17] | z-score [18] | z-score [19] | z-score [20]
1 | C[C@@H]1CN2[C@@H](CC[C@@H](C)[C@@H]2c2ccc(Br)cc2)C(=O)O1 | -0.174 and -0.0451 | 0.482 (inactive) and -0.656 (inactive) | 0.259 (inactive) and -1.1 (inactive) | 0.74 (inactive) and 2 (inactive) | 0.667 (inactive) and 0.0918 (inactive) | -0.404 and -0.145 | -0.193 and 0.0506 | -0.467 and 0.111 | 0.0914 and 0.0837 | 0.486 and 0.218 | -1.42 (inactive) and 0.0426 (inactive) | 0.0367 and -0.275 | 0.169 (inactive) and -0.313 (inactive) | 0.279 (inactive) and -1.09 (inactive) | -0.425 (inactive) and -0.16 (inactive) | 0.125 (inactive) and -1.18 (inactive) | -0.0649 and 1.61 | 1.55 (inactive) and -0.12 (inactive) | -1 (inactive) and 0.168 (inactive) | 0.0337 and 0.614
2 | COCn1c2ccccc2c2nnc(C(C)=O)nc21 | -0.122 and 0.0561 | -2.71 (inactive) and -2.58 (inactive) | -0.843 (inactive) and -0.869 (inactive) | 0.11 (inactive) and -0.0732 (inactive) | 0.353 (inactive) and 0.754 (inactive) | -0.121 and -0.232 | -0.274 and 0.0111 | 0.331 and 0.417 | -0.302 and 0.13 | 0.479 and 0.343 | -1.46 (inactive) and -0.426 (inactive) | -0.103 and -0.0111 | 1.91 (inactive) and 0.558 (inactive) | -0.781 (inactive) and -1.09 (inactive) | 0.68 (inactive) and 1.07 (inactive) | -1.28 (inactive) and -1.44 (inactive) | 2.52 and 1.53 | -0.424 (inactive) and -0.738 (inactive) | -0.773 (inactive) and -0.0619 (inactive) | -2.97 and -3.35
3 | C=CCN(C(=O)C(c1cccs1)N(C(=O)/C=C\C(=O)O)c1ccc(CCO)cc1)C(C)(C)C (stereo not given) | -0.156 and -1.27 | -0.243 (inactive) and 0.38 (inactive) | -0.638 (inactive) and 0.984 (inactive) | -0.0859 (inactive) and 0.597 (inactive) | 0.332 (inactive) and -0.439 (inactive) | -0.298 and -0.966 | -0.154 and -0.227 | -0.603 and -2.33 | 1.56 and -2.14 | -0.754 and -1.36 | 0.381 (inactive) and -0.0974 (inactive) | -0.134 and 0.0355 | -0.274 (inactive) and -0.322 (inactive) | -0.432 (inactive) and 0.0511 (inactive) | -0.518 (inactive) and -0.338 (inactive) | 0.0097 (inactive) and 0.232 (inactive) | 1.36 and 0.123 | 0.0507 (inactive) and 0.27 (inactive) | -0.86 (inactive) and -0.783 (inactive) | 0.274 and 0.335
4 | COC(=O)C1=C(C)N(Cc2ccccc2)[C@]23O[C@](C(=O)OC)(C(=O)N2[C@@H]1c1ccccc1)[C@H]1C(=O)N(C)C(=O)[C@H]13 | 0.0757 and 0.142 | -1.01 (inactive) and -1.34 (inactive) | 0.225 (inactive) | 3.17 (inactive) and 0.019 (inactive) | -0.735 (inactive) and -1.7 (inactive) | 0.412 and 0.0225 | -0.278 and -0.179 | 0.314 and 0.263 | 0.691 and 0.524 | 0.548 and 0.736 | 0.903 (inactive) and 0.564 (inactive) | -0.0418 and 0.223 | 1.35 (inactive) and -0.228 (inactive) | 0.719 (inactive) and -1.26 (inactive) | 0.501 (inactive) and -0.562 (inactive) | 0.248 (inactive) and -1.16 (inactive) | 0.486 and 0.567 | -0.56 (inactive) and -0.171 (inactive) | -0.329 (inactive) and 0.811 (inactive) | 1.57 and 0.888
5 | C=CCN(C(=O)C1N(c2c(Cl)cccc2CO)C(=O)C2C(C(=O)O)C3C=CC21O3)C(C)(C)C (stereo not given) | -0.948 and -0.619 | -0.488 (inactive) and 0.0489 (inactive) | -0.774 (inactive) and -0.443 (inactive) | -1.44 (inactive) and 0.329 (inactive) | -0.219 (inactive) and -0.51 (inactive) | 0.163 and -1.11 | -0.702 and -0.213 | -2.54 and -1.22 | -1.62 and -1.73 | -1.17 and -0.681 | 1.66 (inactive) and 1.99 (inactive) | -0.945 and -0.0547 | 1.77 (inactive) and -0.973 (inactive) | 0.821 (inactive) and -1.1 (inactive) | 1.03 (inactive) and -0.229 (inactive) | 0.604 (inactive) and -1.54 (inactive) | 0.442 and 1.04 | 0.961 (inactive) and 0.116 (inactive) | -0.288 (inactive) and -0.645 (inactive) | 0.788 and -0.335
6 | C=CCN(CCCCC)C(=O)C1N(c2c(Cl)cccc2CO)C(=O)C2C(C(=O)O)C3C=CC21O3 (stereo not given) | -0.65 and -1.3 | 0.0928 (inactive) and -0.313 (inactive) | -0.568 (inactive) and -0.00991 (inactive) | 0.467 (inactive) and 0.199 (inactive) | 0.209 (inactive) and -0.0386 (inactive) | -1.41 | -0.258 and -0.152 | -1.44 and -3.52 | -1.09 and -2.63 | -0.333 and -1.79 | -0.281 (inactive) and -0.118 (inactive) | -0.313 and 0.0547 | 1.02 (inactive) and 0.766 (inactive) | 0.078 (inactive) and 0.573 (inactive) | 0.418 (inactive) and 0.0852 (inactive) | 0.188 (inactive) and -0.058 (inactive) | 0.0308 and 0.765 | 0.871 (inactive) and 0.757 (inactive) | -1.02 (inactive) and -1.22 (inactive) | -0.554 and -0.2
